What was measured:
Assay in all cases: SPOT peptide array binding signal intensity (averaged, normalized) (arbitrary units (background-subtracted, floor 0; scale differs between SH3 domains)); higher = stronger binding of the SH3 domain to the peptide
[1] = molecular target: AgAbp1
How it was run: (§1)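 Cellulose membranes carried synthetic 15-mer peptides with cysteines swapped for serines. These were incubated overnight at 4°C with 10 μg/ml of GST-fused SH3 domains from four yeast species in TBS-based blocking buffer. Binding signal, detected with anti-GST antibody and quantified in Genespotter, is the normalized, background-subtracted spot intensity averaged over replicates, in arbitrary units specific to each domain.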

[2] = molecular target: AgBbc1
How it was run: as §1

[3] = molecular target: AgBem1-D1
How it was run: as §1

[4] = molecular target: AgBzz1-D1
How it was run: as §1

[5] = molecular target: AgBzz1-D2
How it was run: as §1

[6] = molecular target: AgCyk3
How it was run: as §1

[7] = molecular target: AgFus1
How it was run: as §1

[8] = molecular target: AgHof1
How it was run: as §1

[9] = molecular target: AgHse1
How it was run: as §1

[10] = molecular target: AgLsb1
How it was run: as §1

[11] = molecular target: AgLsb4
How it was run: as §1

[12] = molecular target: AgMyo5
How it was run: as §1

[13] = molecular target: AgNbp2
How it was run: as §1

[14] = molecular target: AgRvs167
How it was run: as §1

[15] = molecular target: AgSho1
How it was run: as §1

[16] = molecular target: AgSla1-D1-D2
How it was run: as §1

[17] = molecular target: AgSla1-D3
How it was run: as §1

[18] = molecular target: CaAbp1-D1
How it was run: as §1

[19] = molecular target: CaAbp1-D2
How it was run: as §1

[20] = molecular target: CaBbc1
How it was run: as §1

[21] = molecular target: CaBem1-D1
How it was run: as §1

[22] = molecular target: CaBzz1-D1
How it was run: as §1

[23] = molecular target: CaBzz1-D2
How it was run: as §1

[24] = molecular target: CaCyk3
How it was run: as §1

[25] = molecular target: CaFus1
How it was run: as §1

[26] = molecular target: CaHof1
How it was run: as §1

[27] = molecular target: CaHse1
How it was run: as §1

[28] = molecular target: CaLsb1
How it was run: as §1

[29] = molecular target: CaLsb4
How it was run: as §1

[30] = molecular target: CaMyo5
How it was run: as §1

[31] = molecular target: CaNbp2
How it was run: as §1

[32] = molecular target: CaRvs167
How it was run: as §1

[33] = molecular target: CaRvs167-3
How it was run: as §1

[34] = molecular target: CaSho1
How it was run: as §1

[35] = molecular target: CaSla1-D1-D2
How it was run: as §1

[36] = molecular target: CaSla1-D3
How it was run: as §1

[37] = molecular target: ScAbp1
How it was run: as §1

[38] = molecular target: ScBbc1
How it was run: as §1

[39] = molecular target: ScBem1-D1
How it was run: as §1

[40] = molecular target: ScBzz1-D1
How it was run: as §1

[41] = molecular target: ScBzz1-D2
How it was run: as §1

[42] = molecular target: ScCyk3
How it was run: as §1

[43] = molecular target: ScFus1
How it was run: as §1

[44] = molecular target: ScHof1
How it was run: as §1

[45] = molecular target: ScHse1
How it was run: as §1

[46] = molecular target: ScLsb1
How it was run: as §1

[47] = molecular target: ScLsb2
How it was run: as §1

[48] = molecular target: ScLsb3
How it was run: as §1

[49] = molecular target: ScLsb4
How it was run: as §1

[50] = molecular target: ScMyo3
How it was run: as §1

[51] = molecular target: ScMyo5
How it was run: as §1

[52] = molecular target: ScNbp2
How it was run: as §1

[53] = molecular target: ScPex13
How it was run: as §1

[54] = molecular target: ScRvs167
How it was run: as §1

[55] = molecular target: ScSho1
How it was run: as §1

[56] = molecular target: ScSla1-D1-D2
How it was run: as §1

[57] = molecular target: ScSla1-D3
How it was run: as §1

[58] = molecular target: SpAbp1-D1
How it was run: as §1

[59] = molecular target: SpBbc1
How it was run: as §1

[60] = molecular target: SpBzz1-D1
How it was run: as §1

[61] = molecular target: SpBzz1-D2
How it was run: as §1

[62] = molecular target: SpCyk3
How it was run: as §1

[63] = molecular target: SpHof1
How it was run: as §1

[64] = molecular target: SpHof1-2
How it was run: as §1

[65] = molecular target: SpHof1-3
How it was run: as §1

[66] = molecular target: SpHse1
How it was run: as §1

[67] = molecular target: SpLsb1
How it was run: as §1

[68] = molecular target: SpLsb4
How it was run: as §1

[69] = molecular target: SpMyo1
How it was run: as §1

[70] = molecular target: SpNbp2
How it was run: as §1

[71] = molecular target: SpPex13
How it was run: as §1

[72] = molecular target: SpRvs167
How it was run: as §1

[73] = molecular target: SpSla1-D1-D2
How it was run: as §1

[74] = molecular target: SpSla1-D3
How it was run: as §1

## DKKTKPTPPPKPSHL
[1]
  SPOT peptide array binding signal intensity: 1090
[2]
  SPOT peptide array binding signal intensity: 24.8
[3]
  SPOT peptide array binding signal intensity: ≤ 0
[4]
  SPOT peptide array binding signal intensity: 61
[5]
  SPOT peptide array binding signal intensity: 34.5
[6]
  SPOT peptide array binding signal intensity: 1
[7]
  SPOT peptide array binding signal intensity: 6
[8]
  SPOT peptide array binding signal intensity: 18.5
[9]
  SPOT peptide array binding signal intensity: ≤ 0
[10]
  SPOT peptide array binding signal intensity: ≤ 0
[11]
  SPOT peptide array binding signal intensity: ≤ 0
[12]
  SPOT peptide array binding signal intensity: ≤ 0
[13]
  SPOT peptide array binding signal intensity: ≤ 0
[14]
  SPOT peptide array binding signal intensity: 0.167
[15]
  SPOT peptide array binding signal intensity: 45
[16]
  SPOT peptide array binding signal intensity: ≤ 0
[17]
  SPOT peptide array binding signal intensity: 2
[18]
  SPOT peptide array binding signal intensity: 1790
[19]
  SPOT peptide array binding signal intensity: 3130
[20]
  SPOT peptide array binding signal intensity: 50.8
[21]
  SPOT peptide array binding signal intensity: ≤ 0
[22]
  SPOT peptide array binding signal intensity: 1480
[23]
  SPOT peptide array binding signal intensity: 262
[24]
  SPOT peptide array binding signal intensity: ≤ 0
[25]
  SPOT peptide array binding signal intensity: ≤ 0
[26]
  SPOT peptide array binding signal intensity: 0.75
[27]
  SPOT peptide array binding signal intensity: 8.5
[28]
  SPOT peptide array binding signal intensity: 0.5
[29]
  SPOT peptide array binding signal intensity: ≤ 0
[30]
  SPOT peptide array binding signal intensity: ≤ 0

## NVLRKILEIPLHSFS
[1]
  SPOT peptide array binding signal intensity: 4
[2]
  SPOT peptide array binding signal intensity: ≤ 0
[3]
  SPOT peptide array binding signal intensity: ≤ 0
[4]
  SPOT peptide array binding signal intensity: 5.5
[5]
  SPOT peptide array binding signal intensity: 24.5
[6]
  SPOT peptide array binding signal intensity: ≤ 0
[7]
  SPOT peptide array binding signal intensity: 29.5
[8]
  SPOT peptide array binding signal intensity: ≤ 0
[9]
  SPOT peptide array binding signal intensity: 2570
[10]
  SPOT peptide array binding signal intensity: 2
[11]
  SPOT peptide array binding signal intensity: 16
[12]
  SPOT peptide array binding signal intensity: ≤ 0
[13]
  SPOT peptide array binding signal intensity: ≤ 0
[14]
  SPOT peptide array binding signal intensity: 1
[15]
  SPOT peptide array binding signal intensity: ≤ 0
[16]
  SPOT peptide array binding signal intensity: ≤ 0
[17]
  SPOT peptide array binding signal intensity: 2
[18]
  SPOT peptide array binding signal intensity: ≤ 0
[19]
  SPOT peptide array binding signal intensity: ≤ 0
[20]
  SPOT peptide array binding signal intensity: ≤ 0
[21]
  SPOT peptide array binding signal intensity: ≤ 0
[22]
  SPOT peptide array binding signal intensity: ≤ 0
[23]
  SPOT peptide array binding signal intensity: ≤ 0
[24]
  SPOT peptide array binding signal intensity: ≤ 0
[25]
  SPOT peptide array binding signal intensity: 1150
[26]
  SPOT peptide array binding signal intensity: ≤ 0
[27]
  SPOT peptide array binding signal intensity: 7
[28]
  SPOT peptide array binding signal intensity: 6
[29]
  SPOT peptide array binding signal intensity: ≤ 0
[30]
  SPOT peptide array binding signal intensity: ≤ 0
[31]
  SPOT peptide array binding signal intensity: 94.5
[32]
  SPOT peptide array binding signal intensity: ≤ 0
[33]
  SPOT peptide array binding signal intensity: 7.25
[34]
  SPOT peptide array binding signal intensity: 75
[35]
  SPOT peptide array binding signal intensity: ≤ 0
[36]
  SPOT peptide array binding signal intensity: ≤ 0
[37]
  SPOT peptide array binding signal intensity: 2
[38]
  SPOT peptide array binding signal intensity: ≤ 0
[39]
  SPOT peptide array binding signal intensity: ≤ 0
[40]
  SPOT peptide array binding signal intensity: 12
[41]
  SPOT peptide array binding signal intensity: 26
[42]
  SPOT peptide array binding signal intensity: 31
[43]
  SPOT peptide array binding signal intensity: 123
[44]
  SPOT peptide array binding signal intensity: ≤ 0
[45]
  SPOT peptide array binding signal intensity: 1780
[46]
  SPOT peptide array binding signal intensity: 59.8
[47]
  SPOT peptide array binding signal intensity: ≤ 0
[48]
  SPOT peptide array binding signal intensity: ≤ 0
[49]
  SPOT peptide array binding signal intensity: ≤ 0
[50]
  SPOT peptide array binding signal intensity: 0.75
[51]
  SPOT peptide array binding signal intensity: ≤ 0
[52]
  SPOT peptide array binding signal intensity: 9.5
[53]
  SPOT peptide array binding signal intensity: ≤ 0
[54]
  SPOT peptide array binding signal intensity: 0.833
[55]
  SPOT peptide array binding signal intensity: 120
[56]
  SPOT peptide array binding signal intensity: ≤ 0
[57]
  SPOT peptide array binding signal intensity: ≤ 0
[58]
  SPOT peptide array binding signal intensity: ≤ 0
[59]
  SPOT peptide array binding signal intensity: 38
[60]
  SPOT peptide array binding signal intensity: ≤ 0
[61]
  SPOT peptide array binding signal intensity: ≤ 0
[62]
  SPOT peptide array binding signal intensity: 0.5
[63]
  SPOT peptide array binding signal intensity: 2
[64]
  SPOT peptide array binding signal intensity: ≤ 0
[65]
  SPOT peptide array binding signal intensity: 591
[66]
  SPOT peptide array binding signal intensity: 2430
[67]
  SPOT peptide array binding signal intensity: ≤ 0
[68]
  SPOT peptide array binding signal intensity: ≤ 0
[69]
  SPOT peptide array binding signal intensity: ≤ 0
[70]
  SPOT peptide array binding signal intensity: 32.5
[71]
  SPOT peptide array binding signal intensity: 2
[72]
  SPOT peptide array binding signal intensity: ≤ 0
[73]
  SPOT peptide array binding signal intensity: ≤ 0
[74]
  SPOT peptide array binding signal intensity: ≤ 0

From the supplement of paper PMC4466140
